Reference: PubChem BioAssay (NCI)
This is part of a sample that, as a whole, favours compounds with a hit. Of some 79,000 tested, about 15% had one in any assay. No stated cut-off is given here; in the data, active means growth inhibition above about 70%; inactive means the rest.

Columns and labels:
[1] = NCI Yeast Anticancer Drug Screen. Data for the rad50 strain (AID 155);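 further: 0% = growth of vehicle-only cultures of the same strain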; settings: S. cerevisiae rad50 strain growth inhibition; at 50.0 µM; hits give high values
Outline: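 Vehicle-treated cultures provide the reference for the growth inhibition reported for compound-exposed, repair-deficient yeast.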

[2] = NCI Yeast Anticancer Drug Screen. Data for the mec2-1 strain (AID 157); settings: S. cerevisiae mec2-1 strain, at 50.0 µM, hits give high values
Outline: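 Each compound was tested on mec2-1 yeast, a strain altered in DNA damage repair or cell cycle control. Growth inhibition is reported relative to vehicle.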

[3] = NCI Yeast Anticancer Drug Screen. Data for the sgs1 mgt1 strain (AID 161);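 further: 0% = growth of cultures given vehicle only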; settings: S. cerevisiae sgs1 mgt1 strain, at 50.0 µM, hits give high values
Outline: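 Genetically altered yeast, compound exposure, growth inhibition relative to vehicle.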

[4] = NCI Yeast Anticancer Drug Screen. Data for the cln2 rad14 strain (AID 165);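 further: 0% = growth equal to vehicle treated cultures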; settings: S. cerevisiae cln2 rad14 strain, at 50.0 µM, hits give high values
Outline: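 Test compounds were added to cln2 rad14 yeast cultures; inhibition of growth was then determined by comparison with vehicle treatment.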

[5] = NCI Yeast Anticancer Drug Screen. Data for the bub3 strain (AID 167); settings: S. cerevisiae bub3 mutant strain, at 50.0 µM, hits give high values
Outline: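 Mutant yeast screening strain plus compound; vehicle-treated cultures serve as the 0% inhibition reference.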

[6] = NCI Yeast Anticancer Drug Screen. Data for the mlh1 rad18 strain (AID 175); settings: S. cerevisiae mlh1 rad18 strain growth inhibition; at 50.0 µM; hits give high values
Outline: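 Inhibition values reflect reduced growth of mutant yeast versus vehicle-treated controls following compound exposure; the mutations affect DNA damage repair.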

Measured: growth inhibition

CC1CCC(C(C)(C)c2ccccc2)C(=O)C1 (stereo unspecified)
inactive: [1] 12.1% | [2] -17.6% | [3] -9.4% | [4] 19.4% | [5] -19% | [6] 15.4%

Nc1nc2ccc(Br)cc2s1
inactive: [1] 9.3% | [2] 26.6% | [3] 35.9% | [4] 11.6% | [5] 32.5% | [6] 32.4%

COc1cc2c(cc1OC)C(=O)/C(=C/c1ccc([N+](=O)[O-])cc1)CC2
inactive: [1] -50.2% | [2] -56.5% | [3] -11.9% | [4] -38.2% | [5] -28% | [6] -33.9%

O=c1cc(O)cc2n1CCC2
inactive: [1] 5.15% | [2] 4.6% | [3] -11.4% | [4] 16.4% | [5] -14.8% | [6] 0.35%

COC(=O)c1c([N+](=O)[O-])ncn1[C@H]1OC[C@@H](OC(C)=O)[C@@H](OC(C)=O)[C@@H]1OC(C)=O
inactive: [1] -24.8% | [2] -8.6% | [3] -20.9% | [4] -0.8% | [5] -5.5% | [6] 1.55%

CCCCCCCCCCCCCCCCCCCCCC(C)C
inactive: [1] -8% | [2] 0.8% | [3] -10.9% | [4] -8.6% | [5] -7.55% | [6] -31.4%

O=C(CCC(=O)Nc1cccc(Cl)c1)CC(=O)c1ccc(F)cc1
inactive: [1] -11.2% | [2] -1.8% | [3] 6.3% | [4] -23.9% | [5] -0.85% | [6] -4.85%

CCCCCCCCCCCCCCCCOc1ccc(-c2cc(=O)n(C)n2C)cc1OC
inactive: [1] -14.1% | [2] -27.2% | [3] -9.3% | [4] -0.15% | [5] -8.55% | [6] -16.2%

COc1cc(/C=C/C(=O)N[C@@H]2C(=O)N3[C@@H]2SC(C)(C)[C@@H]3C(=O)O)cc(OC)c1OC
inactive: [1] -5.6% | [2] -18.4% | [3] -34.8% | [4] 10.1% | [5] -7% | [6] -43.9%

C=C1C(=O)OC2CC(C)C(C(CC(C)=O)OC(C)=O)=CCC12 (stereo unspecified)
inactive: [1] 0.6% | [2] 5.1% | [3] 3.6% | [4] 6.8% | [5] 6.1% | [6] -53.7%

O=c1c([OH2+])c(-c2ccc(O)cc2[O-])oc2cc(O)cc([O-])c12.O=c1c([OH2+])c(-c2ccc(O)cc2[O-])oc2cc(O)cc([O-])c12.[Ti+4]
inactive: [1] -43.4% | [2] 27.2% | [3] 7.95% | [4] 8.2% | [5] 2.55% | [6] 10.2%

CCCCn1c(CCC)nc([N+](=O)[O-])c1Sc1ncn[nH]1
inactive: [1] -4.15% | [2] 6.15% | [3] -28.4% | [4] -1% | [5] -20.2% | [6] 8.6%

CC(C)(C)OC(=O)N(CCCCNC(=O)c1ccccc1)CCCNC(=O)c1ccccc1
inactive: [1] 13.4% | [2] -8.5% | [3] -30% | [4] -26.5% | [5] -36.5% | [6] -64%

COc1ccc(NC(=O)NNS(=O)(=O)c2ccc(C)cc2)cc1
inactive: [1] 10.1% | [2] 6.15% | [3] 6.6% | [4] 4.9% | [5] 13.9% | [6] -36.9%

O=c1[nH]nc(-c2ccccc2)n1/N=C/c1c(O)ccc2ccccc12
inactive: [1] 8.15% | [2] 17.9% | [3] 9.15% | [4] 13.3% | [5] 15.4% | [6] 24.6%

COC(=O)C1Cc2cc3c(cc2C1=O)CCC3 (stereo unspecified)
inactive: [1] -19.2% | [2] -12.8% | [3] -2.8% | [4] 6.75% | [5] 20.4% | [6] -5.45%

Cc1cc([N+](=O)[O-])ccc1NS(=O)(=O)c1ccccc1
inactive: [1] 24.9% | [2] 39.5% | [3] 42.9% | [4] 15.5% | [5] 18.1% | [6] 36.6%

O=[N+]([O-])c1ccc(/C=N\N=C\c2ccco2)cc1
inactive: [1] 1.85% | [2] 16.8% | [3] -4.35% | [4] -50.1% | [5] -9.9% | [6] 4.95%

c1ccc(SCCCCSc2ccccc2)cc1
inactive: [1] 17.1% | [2] 5.05% | [3] -2.55% | [4] -38% | [5] 14.1% | [6] 43%

Cc1ccc(S(=O)(=O)NN(C)C(=O)c2ccccc2)cc1
inactive: [1] -5.95% | [2] -0.75% | [3] 3.05% | [4] -25.2% | [5] 22.8% | [6] -9.05%

CSc1nc(Br)nc2c1ncn2C1CC(Oc2ccc(C)cc2)C(COc2ccc(C)cc2)O1 (stereo unspecified)
inactive: [1] 13.4% | [2] 4.3% | [3] 22.1% | [4] 18.6% | [5] 17.1% | [6] -23.8%
